# Data: the supplement of paper PMC7411054
# Legend:
# Test in all cases: lowest phenotypically active concentration; higher = less potent
# Details in all cases: treatment time: 24 h
# A549-TP53BP1-CLTA = system: A549-TP53BP1-CLTA
# How it was run: (§1)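 Each of fifteen gene-edited A549, HepG2 and WPMY1 reporter lines, marked with BFP for segmentation and GFP and RFP/FusionRed, was treated in four wells at 0.3, 1, 3 or 9 µM for 24 h prior to live imaging. Normalisation of per-well live-cell features used solvent control wells. Deviation needed ≥3 of 4 wells beyond the 95th percentile of control Euclidean distances, and reproducibility needed a median replicate Pearson correlation above the 95th percentile of non-replicates. Both were required for phenotypic activity.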
# HepG2-CANX-COX4 = system: HepG2-CANX-COX4
# How it was run: as §1
# HepG2-GM130-SQSTM1 = system: HepG2-GM130-SQSTM1
# How it was run: as §1
# HepG2-TUBA1B-RELA = system: HepG2-TUBA1B-RELA
# How it was run: as §1
# WPMY1-ACTB-RAB5A = system: WPMY1-ACTB-RAB5A
# How it was run: as §1
# WPMY1-CANX-COX4 = system: WPMY1-CANX-COX4
# How it was run: as §1
# WPMY1-GM130-SQSTM1 = system: WPMY1-GM130-SQSTM1
# How it was run: as §1
# WPMY1-TP53BP1-CLTA = system: WPMY1-TP53BP1-CLTA
# How it was run: as §1
# WPMY1-TUBA1B-RELA = system: WPMY1-TUBA1B-RELA
# How it was run: as §1
Compound,lowest phenotypically active concentration (A549-TP53BP1-CLTA) [µM],lowest phenotypically active concentration (HepG2-CANX-COX4) [µM],lowest phenotypically active concentration (HepG2-GM130-SQSTM1) [µM],lowest phenotypically active concentration (HepG2-TUBA1B-RELA) [µM],lowest phenotypically active concentration (WPMY1-ACTB-RAB5A) [µM],lowest phenotypically active concentration (WPMY1-CANX-COX4) [µM],lowest phenotypically active concentration (WPMY1-GM130-SQSTM1) [µM],lowest phenotypically active concentration (WPMY1-TP53BP1-CLTA) [µM],lowest phenotypically active concentration (WPMY1-TUBA1B-RELA) [µM]
Cc1noc(C)c1-c1ccc2c(c1)nc(CCc1ccc(OCCCN(C)C)cc1)n2CCN1CCOCC1,9,9,9,9,9,9,9,9,9
C[C@]1(O)C[C@@H](c2nc(-c3ccc4ccc(-c5ccccc5)nc4c3)c3c(N)nccn32)C1 [linsitinib],9,9,9,9,9,9,9,9,
CN1[C@@H]2CC[C@H]1C[C@@H](OC(c1ccccc1)c1ccccc1)C2 [benztropine],9,9,,9,,9,9,,9
CSc1ccc2c(c1)N(CCC1CCCCN1C)c1ccccc1S2 (stereo not drawn) [thioridazine],9,9,9,9,9,9,9,9,9
O=C(O)C[C@H](O)C[C@H](O)/C=C/c1c(C2CC2)nc2ccccc2c1-c1ccc(F)cc1 [Pitavastatin calcium],9,1,1,1,≤ 0.3,1,≤ 0.3,1,1
COc1cc2ncnc(Nc3ccc(Cl)cc3F)c2cc1OC,3,,,,,,,,
NS(=O)(=O)c1nn2cc(-c3ccccc3)nc2s1,9,9,9,9,9,,9,9,9
Cc1ccc(NC(=O)c2cccc(N(C)C)c2)cc1NC(=O)c1ccc(O)cc1,3,,,,9,,,,
CC(C)COCC(CN(Cc1ccccc1)c1ccccc1)N1CCCC1 (stereo not drawn) [bepridil],9,9,9,9,,9,9,9,
O=C(NOCC1CC1)c1ccc(F)c(F)c1Nc1ccc(I)cc1Cl,≤ 0.3,1,≤ 0.3,≤ 0.3,,,,,
COc1ccccc1OCCNCC(O)COc1cccc2[nH]c3ccccc3c12 (stereo not drawn) [Carvedilol],9,9,9,9,9,9,3,9,9
N#C/C(=C(/N)Sc1ccc(N)cc1)c1ccccc1C(F)(F)F,1,3,9,9,,,,9,
O=C(O)[C@@H]1[C@H]2C[C@H]3c4[nH]c5ccccc5c4CCN3C[C@@H]2CC[C@@H]1O [Yohimbinic acid monohydrate],9,,,,9,9,9,9,9
